# Sampled rows, rich in hits. Any-hit rate of the full collection: about 19%.
# TDP1 cell CPT – growth inhibition of DT40 Tdp1-/-;hTDP1 cells with camptothecin (screen for TDP1 inhibitors) | chicken DT40 Tdp1-/-;hTDP1 cells + 20 nM CPT, ATP luminescence, 48 h | AID 686979 | 420,000 tested, 12% active | Potency, µM (top dose mostly 46.2 µM), inactives show at the highest dose activity change, negative = growth inhibition, hits mostly inhibitors; further: potency means the concentration at half of the fitted maximal effect; nearly all actives have a fitted effect of over 55% in size
#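 Cell growth measured by CellTiter-Glo luminescence after a minimum 48 h, 37 C compound exposure with 20 nM CPT in Tdp1-knockout DT40 cells stably expressing hTDP1, seeded 400/well; qHTS titration format.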
# TDP1 cell noCPT – qHTS for Inhibitors of human tyrosyl-DNA phosphodiesterase 1 (TDP1): qHTS in cells in absence of CPT. DT40 Tdp1-/- hTDP1 cells, no CPT, ATP luminescence, 48 h. Potency, µM (highest dose often 46.2 µM), for the others: at the top dose activity change, negative = growth inhibition, actives largely listed as inhibitors. 420,000 tested, 15% active. AID 686978, 2013; further: potency means the concentration at half of the fitted maximal effect; nearly all actives have a fitted effect of over 55% in size
#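 No-CPT arm: Tdp1-/-;hTDP1 DT40 cells (400/well) plus compounds, incubated ≥48 hr at 37 °C. Readout CellTiter-Glo luminescence.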
# IL-1B inflam inh – inflammasome signaling inhibition, IL-1 beta readout. THP-1 LPS/ATP IL-1B secretion, AlphaLISA, 16 h; hits give low values. activity change, % at 57.5 µM. 360,000 tested, 4.7% active; in the data active means activity change below about -50%; inconclusive means mostly about -30% to -49%
#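 Secreted IL-1B measured by AlphaLISA bead assay after 16 h compound exposure of THP-1 cells; compounds (final up to 57.5 uM) added 1 h before LPS (250 ng/mL) and ATP (1.25 mM) stimulation; lower signal means less secretion.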
# HT1080NT lethal – kills 2HG-producing HT-1080-NT fibrosarcoma cells | HT-1080-NT fibrosarcoma viability, CellTiter-Glo ATP luminescence, 48 h | Potency, µM (titrated, usually from 46.1 µM), for the others: top-dose activity, negative = less viability, actives largely listed as cytotoxic | 360,000 tested, 1.6% active | AID 686970;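 further: NT is the 2HG producing partner of a matched IDH1 knockdown line; potency means the concentration at half of the fitted maximal effect; 0% = DMSO-treated cells and -100% = media-only wells without cells; nearly all actives have a fitted effect of over 55% in size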
#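 A 48-hour cytotoxicity screen used HT-1080-NT cells plated 2 hours before compound delivery. ATP-based CellTiter-Glo luminescence measured viability, normalized to DMSO and no-cell controls.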
# HT1080 IDH1KD tx – HT-1080 IDH1 knockdown cell toxicity (counter line); HT-1080 IDH1 knockdown viability, ATP luminescence, 48 h; Potency, µM (doses to about 46.1 µM), for inactives: at the highest dose activity, negative = toxicity, most hits filed as cytotoxic; 360,000 tested, 2% active; AID 686971;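 further: potency means the concentration at half of the fitted maximal effect; 0% = DMSO wells and -100% = cell-free medium wells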
#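 IDH1KD HT-1080 cells, 750/well, RPMI + 5% FBS; compound pinned after 2 h settling; 48 h, 37 °C; CellTiter-Glo luminescence; % activity normalised to DMSO and no-cell wells; curves fitted, classed by r2 and efficacy.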
# The depositor's hits bear a star; i = inactive; u = inconclusive; x = no result given; [ ] = dose if it differs, or a comment. Unless noted, the call rests on the fitted dose curve; in most records, active means well fitted curve in the direction sought with a large enough effect; inconclusive means small, poorly fitted or top-dose-only effect, or another doubt; inactive means no such curve, though single readings can be large; an effect the other way counts as inactive or inconclusive. Unless noted, on the % scale 0 is the no-effect control and ±100 the full control effect.
SMILES,TDP1 cell CPT,TDP1 cell noCPT,IL-1B inflam inh,HT1080NT lethal,HT1080 IDH1KD tx
O=C(O)CSc1nc2c(cnn2-c2ccccc2)c(=O)n1-c1ccc(Br)cc1,0.8%,-18.0%,26.9,8.0%,23.1%
Cc1ccc(-c2noc(CCC(=O)N(C)c3ccccc3C)n2)cc1,u,14.6µM*,-6.9,-3.9%,-2.7%
Cc1ccc(C)c(N2CCN(C(=O)Cn3nc(Cc4cccnc4)c4ccccc4c3=O)CC2)c1,u,23.1µM*,x,x,x
COc1cnc(-c2ccccn2)nc1Oc1ccc(Cl)c2ccccc12,1.3µM*,1.16µM*,-9.9,-12.2%,-28.8%
CCOC(=O)[C@H]1[C@H]2COc3ccc(Br)cc3[C@H]2N2C(=O)CNC(=O)[C@@]12C,-13.9%,-24.4%,-5.6,0.0%,15.8%
COc1ccccc1/C=C1\SC(=S)N(CCC(=O)Nc2ccc(C(=O)O)c(O)c2)C1=O,20.3%,-9.8%,16.6,-0.1%,4.1%
Cc1cc(C)cc(NC(=O)Cn2c(=O)oc3cc(S(=O)(=O)N4CCCC4)ccc32)c1,u,20.6µM*,x,x,x
O=C1Nc2ccccc2-n2nnnc2C1N1CCN(c2ccc(C(F)(F)F)cc2[N+](=O)[O-])CC1 (stereo not given),23.1µM*,16.4µM*,1.2,u,u
CC(Cc1nnc(N)s1)c1ccccc1 (stereo not given),1.2%,1.4%,13.6,11.5%,-4.4%
Cc1ccc(Cl)cc1NC(=O)c1cc2c(=O)n3cccc(C)c3nc2n1C,0.581µM*,0.517µM*,x,x,x
COc1ccccc1N1CCN(C(=O)c2oc3ccc(F)cc3c2C)CC1,20.6µM*,16.4µM*,32.8,-11.0%,-29.1%
COCCNc1nnc(SCC(=O)c2c[nH]c3ccccc23)s1,-23.8%,u,35.8,0.4%,-0.3%
OC(c1cccc(Cl)c1)c1nc(-c2csc3ccccc23)cs1 (stereo not given),14.6µM*,u,13.1,u,u
CCOC(=O)c1[nH]c(C)c(/C(O)=C2\C(=O)C(=O)N(CCCN(C)C)C2c2cccnc2)c1C (stereo not given),-3.7%,1.4%,13.6,6.4%,7.0%
COc1cc(/C=C/c2onc(C)c2[N+](=O)[O-])cc(OC)c1OC,6.8%,-20.6%,13.9,-1.2%,11.2%
CCOC(=O)c1ccccc1NC(=O)N1CCC(N2CCN(Cc3ccccc3)C(=O)C2=O)CC1,-10.4%,-27.6%,x,x,x
O=C(/C=C/c1ccc(O)c([N+](=O)[O-])c1)c1ccc2ccccc2c1,18.4µM*,23.1µM*,-20.4,-14.4%,u
O=c1cc(CO)[nH]nc1CO,7.6%,-3.2%,26.7,-0.5%,0.0%
CCCCN1C(=O)C(CC(=O)NC(c2ccccc2)c2ccccc2)CC(C(=O)N(C(C)C)C(C)C)=C1C (stereo not given),23.1µM*,20.6µM*,-29.0,-3.1%,6.7%
COc1ccccc1OCCNC(=O)Nc1cc(F)c(F)cc1Cl,0.1%,-22.1%,-23.4,-18.2%,-2.8%
C=CCn1c(C)cc(C(=O)CSc2nnc(Cc3ccccc3)o2)c1C,-2.3%,-15.9%,6.6,19.0%,17.7%
O=c1c2cnn(-c3ccccc3)c2nc(-c2cccs2)n1-c1ccc(Br)cc1,u,0.581µM*,39.4,10.3%,6.2%
COCCNC(=O)CNC(=S)N(CCCN1CCOCC1)Cc1cccs1,8.0%,-3.0%,2.3,14.1%,11.1%
COc1ccc(C2NC(=O)Cc3cc(OC)c(OC)cc32)cc1OC (stereo not given),-21.7%,-17.2%,0.0,-3.0%,-1.9%
Cc1nc2c(c(SCC(=O)Nc3ccccc3C(F)(F)F)n1)CCC2,u,20.6µM*,x,x,x
SMILES,TDP1 cell CPT,TDP1 cell noCPT,IL-1B inflam inh,HT1080NT lethal,HT1080 IDH1KD tx
Cc1cc(NC(=O)Cn2c(=O)oc3cc(S(=O)(=O)N4CCCC4)ccc32)ccc1Br,20.6µM*,14.6µM*,x,x,x
Cc1nn(-c2ncc(C(F)(F)F)cc2Cl)c(=O)n1-c1ccccc1F,8.1%,-11.6%,32.2,-7.0%,-3.2%
CCOC(=O)c1cnc2ccc(C(=O)OC)cc2c1NCCN1CCOCC1,u,-18.3%,-26.8,-2.1%,13.6%
COc1cccc(C(=O)N2CCC(C(=O)Nc3cccc(Cl)c3)CC2)c1,10.3µM*,23.1µM*,x,x,x
COc1ccc2[nH]cc(CCNc3ncnc4ccc(-c5ccc6c(c5)OCO6)cc34)c2c1,u,16.4µM*,x,x,x
CCC(=O)N1CCc2cc(S(=O)(=O)NC(C(=O)NCc3ccc(C)cc3)C(C)C)ccc21 (stereo not given),4.7%,-23.1%,0.0,-3.3%,-2.8%
c1ccc(OCCN2CCN(Cc3nc(-c4ccc5c(c4)OCO5)no3)CC2)cc1,-16.6%,-16.9%,15.3,-3.9%,-4.2%
Cc1ccc(S(=O)(=O)N2CCOCC2)cc1C(=O)N1CCN(S(=O)(=O)c2ccccc2F)CC1,-1.9%,3.9%,2.4,-1.8%[9.24 µM],-2.1%
Cc1ccc(NC(=O)c2cc3ccccc3oc2=N)cc1,-4.7%,u,11.9,6.3%,12.2%
CCOCCCNC(=O)c1c(NC(=O)c2nc(SCC)ncc2Cl)sc2c1CCCC2,u,10µM*,x,x,x
COc1ccc(Cl)c2sc(N(Cc3cccnc3)C(C)=O)nc12,-12.6%,3.0%,4.5,-1.5%,-2.6%
COc1ccc2cc(/C=N/NC(=O)c3ccc(CN(c4cccc(Cl)c4Cl)S(C)(=O)=O)cc3)c(Cl)nc2c1,18.4µM*,14.6µM*,14.2,u,u
C/C(CC1(O)C(=O)N(C)c2ccccc21)=N\O (stereo not given),-7.3%,-6.5%,-16.8,1.5%,1.3%
Cc1ccc(C[n+]2cccc(-c3ccccc3)c2)c(C)c1,1.16µM*,0.731µM*,-58.1*,-25.8%,u
NCCOc1ccc(C2CCCCC2)cc1,13µM*,u,-186.2*,15.0%,u
Cn1c(=O)oc2cc(S(=O)(=O)N3CCC(C(=O)N4CCN(c5ccc(Cl)cc5)CC4)CC3)ccc21,2.06µM*,2.31µM*,x,x,x
CN(C)C(=O)c1ccc(-c2nccc(NCc3cccs3)n2)cc1,-11.9%,-7.8%,x,x,x
CCCCCN1CSC(=S)N(Cc2ccccc2)C1,4.61µM*,3.66µM*,-95.3*,-0.7%,-17.6%

# Source: PubChem (National Center for Advancing Translational Sciences (NCATS))
